tested on: gramicidin D channels in DC22:1PC lipid vesicles (bilayer-modifying potency); assay: initial Tl+ fluorescence quench rate relative to no-drug control (NormRate, gramicidin monomer-dimer shift) (ratio (fold of control)); higher = stronger bilayer-modifying effect (equilibrium shifted toward conducting dimers), active = 1.5 or more; conditions: 10 µM; lipid concentration 50 µM; temperature: 25 °C
Method: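 Stopped-flow fluorescence quench assay: ANTS-loaded DC22:1PC large unilamellar vesicles doped with gramicidin D (1:2000), 50 µM lipid, equilibrated 10 min with 10 µM drug (0.1% DMSO), mixed with Tl+ quench buffer at 25°C. Initial quench rate (Tl+ influx) was fitted with a modified stretched exponential and normalised to the no-drug control rate (NormRate); duplicates from two independent LUV preparations (triplicates for 7 drugs).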

Structure (SMILES)	initial Tl+ fluorescence quench rate
COc1ccc(N(CCc2cccc(C)n2)C(=O)C2CCCCC2)cc1	1.41 (inactive)
COc1cccc(CC(=O)N2CCC(n3c(C)nc4ccc(F)cc43)CC2)c1	1.15 (inactive)
O=C(Nc1c(O)cccc1-c1nc2c(C(=O)O)cccc2o1)c1cc(-c2ccccc2)on1	1.35 (inactive)
CC(C)(C(=O)Nc1ccc(F)cc1)n1cc(-c2ccccc2F)cn1	1.42 (inactive)
Cc1ccc(NC(=O)C[C@@H]2COc3ccccc3O2)cc1Cl	2.24 (active)
O[C@@H](c1cc(C(F)(F)F)nc2c(C(F)(F)F)cccc12)[C@H]1CCCCN1	2.24 (active)
Cc1cccnc1NC(=O)c1cccc(OCc2c(C)noc2C)c1	1.07 (inactive)
CC(C)(C)OC(=O)N1CCN(c2nccc(-c3ccc(-c4ccc(Cl)cc4)s3)n2)CC1	1.28 (inactive)
COc1cccc2c(C)nc(N=C(N)N)nc12	1.08 (inactive)
O=C(Nc1cccnc1)c1c(O)c2cccc3c2n(c1=O)CC3	1.07 (inactive)
N#Cc1nc(-c2ccccc2F)oc1NCCc1ccccc1	1.04 (inactive)
N#Cc1nc(-c2ccccc2)oc1S(=O)(=O)c1ccc(Cl)cc1	1.12 (inactive)
CC1=Nc2ccc(Cl)cc2[C@](O)(c2ccc(C)cc2)N1CCN1CCCCC1	1.66 (active)
CCOC(=O)c1noc(N)c1-c1ccccc1	1.03 (inactive)
CC(C)(C)c1cc(C(=O)N2CCN(c3nccnc3C#N)CC2)n(Cc2ccccc2)n1	1.21 (inactive)

From the supplement of paper PMC9948646
